The panel holds about 83,000 compounds, 20% with a hit somewhere; the sample as a whole holds those more often.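 96-well plates, one dose, 48 hours. Percent growth reported; active if below 10.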 The source made the active and inactive calls.

In the test the test system is NCI/ADR-RES ovarian. Put plainly: NCI-60 one-dose screen, 48 h (100 = growth as untreated, 0 = no growth, -100 = all killed). The settings on record: 10 µM unless noted.
Turning to `N/C(=N\C(N)=N\c1nc2ccccc2s1)c1cccc(Cl)c1`, the growth was 77.4% (inactive).

Consider `CCOC(=O)[C@@H](C)C[C@H](Cc1ccccc1)NC(=O)c1csc([C@@H](C[C@H](C(C)C)N(C)C(=O)[C@@H](NC(=O)[C@H]2C[C@H](O[Si](C)(C)C(C)(C)C)CCN2C)C(C)C)OC(C)=O)n1`, for which the growth was -3.17% [9.25 µM] (active).

In the case of `COC(=O)/C=C1\S/C(=N\NC(=O)c2cc3ccc2/C=C\c2ccc(cc2)/C=C\3)N(c2ccccc2)C1=O`, the growth was 31.4% (inactive).

As to `NNC(=O)c1ccc(-n2nc(-c3ccccc3)c3ccccc32)cc1`, the growth was 91.5% (inactive).

As for `NC(=NCCCOc1ccc(F)cc1)Nc1ccc(I)cc1`, the growth is 81.5% (inactive).

On to `N#CC1C(C#N)C(C(=O)c2ccc(Br)cc2)N2c3ccccc3C=CC12` (stereo not drawn), for which the growth is 64.1% (inactive).

`CCN1C(=O)/C(=C/C(=O)OC)S/C1=N\NC(=O)c1cc2ccc1/C=C\c1ccc(cc1)/C=C\2`: the growth is 86.5% (inactive).

With `COc1ccccc1/C=C1\Oc2cc(OCCN3CCCC3)ccc2C1=O`, the growth is 90.9% (inactive).

With `Cc1cc2nc3c4ccc(Br)cc4n(CCN(C)C)c3nc2cc1C`, the growth is 17% (inactive).

In the case of `C/C(=N\Nc1cc(C)nc2ccc(Br)cc12)c1ccc([N+](=O)[O-])cc1`, the growth is 81.1% (inactive).

For `COc1cc(C2C3CC4CCCC[C@H]4N3[C@@]3(C(=O)Nc4cc(Cl)ccc43)C2C(=O)c2nc3ccccc3[nH]2)cc(OC)c1OC` (stereo partly drawn), the growth was 66.8% (inactive).

Take `O=C1OC(Cc2ccccc2)C1c1ccccc1` (stereo not drawn): the growth was 105% (inactive).

Regarding `CC(Oc1ccc(C(=O)O)cc1C(F)(F)F)c1ccc(Oc2ccccc2)cn1` (stereo not drawn), the growth was 75.2% (inactive).

Source of the values: PubChem BioAssay (NCI).
